Screening data deposited in PubChem BioAssay by National Center for Advancing Translational Sciences (NCATS).
An excerpt weighted towards active compounds, which were near 6.5% of everything screened.
Marburg entry inh = blocks Marburg virus binding to or entry into cells; Marburg virus pseudotyped entry inhibition, cell reporter; Potency, µM (top dose mostly 37.8 µM), most hits filed as inhibitors; 300,000 tested, 1.8% active; AID 540276; calls by dose curve; tested in HEK293 cells
FMDV antiviral = foot and mouth disease virus antiviral activity; FMDV antiviral cell-based qHTS; Potency, µM (highest dose often 57.9 µM), actives largely listed as inhibitors; 410,000 tested, 1.2% active; AID 1159524; calls by dose curve; tested in HEK293T cells; also: read-out not given here; nearly all actives have a fitted effect of over 45% in size
LASV entry inh = blocks Lassa virus binding to or entry into cells; Potency, µM (doses to about 37.9 µM), usual class: inhibitors; Lassa virus pseudotype entry inhibition, cell reporter; 300,000 tested, 1.2% active; AID 540256; calls by dose curve; tested in HEK293 cells; also: nearly all actives have a fitted effect of over 50% in size
Vaccinia mCherry = vaccinia inhibition (mCherry reporter); Potency, µM (highest dose often 36.5 µM), actives largely listed as inhibitors; AID 720579; Vaccinia virus mCherry reporter infection, fluorescence; 310,000 tested, 0.63% active; calls by dose curve; tested in A549 cells; also: nearly all actives have a fitted effect of over 35% in size
HCMV inh = inhibitors of human cytomegalovirus | HFF cells, HCMV-luciferase reporter, 72 h; active compounds read low | AID 1259415 | 410,000 tested, 4.5% active | activity change, negative = inhibition, % at 57.5 µM; in the data active = activity change below about -60%; inconclusive = no clear call, values can overlap the other calls; inactive = above about -39%
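Luciferase read-out from HCMV-luciferase-infected HFFs (MOI 1 PFU/cell) 72 h post infection at 37C; compounds added after 16 h cell attachment; activity normalized between buffer-only basal and Salinomycin (10uM) inhibitor controls.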
Vaccinia Venus = inhibitors of vaccinia virus (Venus reporter). Vaccinia virus Venus reporter expression, fluorescence. Potency, µM (highest dose often 36.5 µM), usual class: inhibitors. 330,000 tested, 0.46% active. AID 720580; calls by dose curve; tested in A549 cells; also: nearly all actives have a fitted effect of over 30% in size
Each line names hits and unclear results; the compound was inactive in the other large screens; ! = a repeat was not active.

CS(=O)(=O)Nc1ccc(C2=NN(C(=O)CCCC(=O)O)C(c3cccs3)C2)cc1 (stereo unspecified)	HCMV inh -84
Cc1ccc(S(=O)(=O)NCc2ccc(N3CCN(C(=O)OC(C)(C)C)CC3)cc2)cc1	FMDV antiviral 28µM, HCMV inh -68
O=C(Nc1ccc(Oc2ccc(NC(=O)c3ccco3)c(NC(=O)c3ccco3)c2)cc1)c1ccco1	Marburg entry inh inconclusive, HCMV inh inconclusive (no result: FMDV antiviral)
Cc1ccccc1CN1CCc2nc(Nc3ccc4c(c3)OCCO4)ncc2C1	FMDV antiviral inconclusive, LASV entry inh inconclusive (no result: Marburg entry inh)
COc1ccc(-c2nn(-c3ccc(C)c(Cl)c3)c3c2cnc2cc(OC)c(OC)cc23)cc1	none (no result: Marburg entry inh)
CCCn1c(SCc2nc(-c3ccccc3C)no2)nnc1-c1ccc(Cl)cc1	none
Cc1ccc2c(c1)N(CC(=O)NCc1ccccc1Br)C(=O)c1cccnc1O2	LASV entry inh inconclusive (no result: Marburg entry inh)
COc1ccc(CNC(=O)c2cc(-c3ccc(C)c(C)c3)n[nH]2)cc1	LASV entry inh inconclusive (no result: Marburg entry inh)
COC(=O)[C@@H]1CCCN1C(=O)c1cc(NC(=O)C2CCC2)c2c(c1)nc(-c1ccncc1)n2C	none (no result: Marburg entry inh, LASV entry inh, HCMV inh)
COC(=O)C1=C(C(=O)OC)[C@@H]2Nc3ccccc3[C@@]23C[C@@H](C(=O)OC)N(C(=O)Nc2ccccc2F)C3=N1	none (no result: FMDV antiviral, LASV entry inh, Vaccinia mCherry, HCMV inh, Vaccinia Venus)
S=C(Nc1ccccc1)Nc1nccs1	Marburg entry inh 14.1µM, LASV entry inh 14.6µM
CCN(CC)CCNc1ccc(C)c2sc3ccc(O)cc3c(=O)c12	Marburg entry inh 2.24µM, LASV entry inh inconclusive, Vaccinia mCherry inconclusive, HCMV inh -96.9, Vaccinia Venus inconclusive
COc1ccc(CNc2nc(N)nc3nc[nH]c23)cc1	none (no result: Marburg entry inh, FMDV antiviral, LASV entry inh, HCMV inh)
CSc1ccccc1C(=O)NCC1Cc2cccc(-c3ncccc3C)c2O1 (stereo unspecified)	none (no result: Marburg entry inh, LASV entry inh, HCMV inh)
Cc1cc(C)cc(NC(=O)CSc2nc(=O)[nH]c3c2CCC3)c1	none (no result: Marburg entry inh)
COc1ccc(-c2nn(-c3ccccc3)cc2/C=N/N2C(=O)CSC2=S)cc1	Marburg entry inh inconclusive, LASV entry inh inconclusive, HCMV inh -96.2 (no result: Vaccinia mCherry, Vaccinia Venus)
CN(CC(=O)NC1CCCCCCC1)S(=O)(=O)c1cccc2cccnc12	HCMV inh -62 (no result: Marburg entry inh, LASV entry inh)
CCC(C)Sc1ccc(-c2nc3ccc(C)cn3c2NC2CCCCC2)cc1 (stereo unspecified)	Vaccinia mCherry 8.9µM, Vaccinia Venus inconclusive (no result: Marburg entry inh, LASV entry inh, HCMV inh)
NNC(=O)c1ccc(OCC2CC(c3ccc(Cl)cc3)=NO2)cc1 (stereo unspecified)	Marburg entry inh inconclusive, LASV entry inh inconclusive, HCMV inh -95, Vaccinia Venus inconclusive
C=CCN1C(c2ccc(Br)cc2)=CS/C1=C(/C#N)c1nnc(N2CCOCC2)n1-c1ccccc1	Marburg entry inh inconclusive, FMDV antiviral inconclusive, LASV entry inh inconclusive, HCMV inh -80
CC(C)C[C@H]1CNC(=S)N1C[C@H]1CCCN1C[C@H](CC(C)C)N1C[C@H](Cc2ccc(O)cc2)N(CC2CCCCCC2)C1=S	HCMV inh -101 (no result: Marburg entry inh, LASV entry inh)
O=C(NCCc1ccccc1)c1ccc2c(c1)OCCO2	Marburg entry inh 0.45µM, FMDV antiviral 1.8µM, LASV entry inh 0.35µM, HCMV inh -79
CC(C)(C)c1ccc(C(=O)NCc2ccc(Cl)cc2)cc1	Vaccinia Venus inconclusive (no result: FMDV antiviral)
CC1(C)N=C(N)N=C(N)N1c1ccc(OCC(=O)N2CCOCC2)c(Cl)c1	Vaccinia mCherry inconclusive, HCMV inh -100.5, Vaccinia Venus inconclusive (no result: Marburg entry inh, LASV entry inh)
COc1ccc2ccccc2c1C1NC(=O)c2ccccc2N1 (stereo unspecified)	LASV entry inh inconclusive, Vaccinia mCherry inconclusive, Vaccinia Venus 5.62µM
CCN(CC)c1ccc2cc(-c3nnc(-c4ccccc4)o3)c(=O)oc2c1	Marburg entry inh inconclusive
CCC[n+]1c2ccccc2cc2ccccc21	Marburg entry inh inconclusive, FMDV antiviral inconclusive, LASV entry inh inconclusive, Vaccinia mCherry inconclusive, HCMV inh -70
CCN1/C(=C/c2cc[n+](CCCS(=O)(=O)[O-])c3ccccc23)Sc2ccccc21	LASV entry inh inconclusive, HCMV inh inconclusive
CC1CC2C(C(O)C[C@]3(C)C2CC[C@]3(O)C(=O)CO)[C@]2(C)C=CC(=O)C=C12 (stereo partly specified)	none (no result: Marburg entry inh, LASV entry inh, HCMV inh)
COc1ccc(/C=C/C(=O)c2cc(F)ccc2OC(=O)c2ccccc2OC)cc1OC	Marburg entry inh inconclusive, FMDV antiviral 8.9µM, LASV entry inh inconclusive, Vaccinia mCherry inconclusive, HCMV inh -97, Vaccinia Venus inconclusive
CN(c1ccccc1)S(=O)(=O)c1cccc(C(=O)Nc2ccc3c(c2)CCC3)c1	LASV entry inh 16.4µM, HCMV inh inconclusive
CCOC(=O)[C@H](c1ccccc1)N1CCN(c2ccc(OC)cc2)CC1	none (no result: FMDV antiviral, LASV entry inh, Vaccinia mCherry, HCMV inh, Vaccinia Venus)
